Targets include AHCY; AHDC1; AIG1; AKR1C4; ANGPTL1; ANG; ANGPTL3; ANAPC5.
Common to all, as to assay: pooled miR-30 sensor sort-seq; sequence = guide strand
Holding throughout (conditions): shRNA
Also: reference of the scale not given here.

Take TTGTAGAGGTTGTGGACCCCAG: the sensor-assay potency score (higher = more potent) with AHCY is -0.72.

Sequence TTTGCGGGTAGAGACCACTGGG displayed a sensor-assay potency score (higher = more potent) with AHDC1 of -0.394.

The sequence ACACACAATGGCATCATCCTTC registered a sensor-assay potency score (higher = more potent) with AHCY of -0.521.

TTGCTGTTAGCGCAGTCCTGGC displayed a sensor-assay potency score (higher = more potent) in the assay with AHDC1 of -1.57.

ATGCTTGCCATCAAGCTCGGGA registered a sensor-assay potency score (higher = more potent) in the assay with AHDC1 of -0.78.

Turning to TTGGGTACCATGTAGCCACCGG, the sensor-assay potency score (higher = more potent) in the assay with AHDC1 is -0.207.

Consider AACTCTGGGACTGAGACCGGGC, for which the sensor-assay potency score (higher = more potent) with AHDC1 is -0.558.

In the assay with AHCY, TAGCTTGGTCAACTTCACATTC yielded a sensor-assay potency score (higher = more potent) of -1.21.

In turn, TTGAACTGGGTGCTGTCGGAGG registered a sensor-assay potency score (higher = more potent) in the assay with AHDC1 of -0.689.

Take TTCTTTAACACACAGTGAGGGT: the sensor-assay potency score (higher = more potent) with AIG1 is -0.962.

In turn, TAGTTACACAGGATAGAGCAGT registered a sensor-assay potency score (higher = more potent) in the assay with AIG1 of -0.722.

On to TTGATGGGGTCAATCTCGGTGA, for which the sensor-assay potency score (higher = more potent) with AHCY was -1.04.

TAGAGGTTGTCAAACTTGCTCT came in with a sensor-assay potency score (higher = more potent) with AHCY of -0.554.

In the assay with AHDC1, TTTGTATGTGGTCTTGTTCCGC displayed a sensor-assay potency score (higher = more potent) of 0.223.

In the assay with AIG1, TTATCAGTAATGACTTTGGGAA gave a sensor-assay potency score (higher = more potent) of -0.914.

With TTAACAGTCTATTCTAACCCCT, the sensor-assay potency score (higher = more potent) in the assay with AHCY was -0.371.

In the assay with AHDC1, TTGCGGGTAGAGACCACTGGGG displayed a sensor-assay potency score (higher = more potent) of -0.627.

The sequence TAGAGCAGTAAGACAGCAGGAT displayed a sensor-assay potency score (higher = more potent) with AIG1 of 0.285.

In the assay with AHCY, TTAGCTTGGTCAACTTCACATT yielded a sensor-assay potency score (higher = more potent) of -0.84.

For TAAATGATCCAGAACACTGCTA, the sensor-assay potency score (higher = more potent) with AIG1 came to 0.31.

TTCGGGTATATCATCTCTCTGT returned a sensor-assay potency score (higher = more potent) with AIG1 of -0.249.

In the assay with AHCY, TTCAGCCACTGCCTCATCCAGC showed a sensor-assay potency score (higher = more potent) of -0.886.

For the sequence TTTGGAAACAACTGTATTCTAT, the sensor-assay potency score (higher = more potent) with AIG1 is -0.0597.

TTGTCAAACTTGCTCTTGGTGA displayed a sensor-assay potency score (higher = more potent) in the assay with AHCY of -0.625.

Consider ATCTCGGTGATGATGACGCGGG, for which the sensor-assay potency score (higher = more potent) with AHCY is -1.23.

Consider TCGATCTGCGCCATCACCTGGT, for which the sensor-assay potency score (higher = more potent) with AHCY is -0.451.

As for TCTGGTTCCAGTTGTAGCCGGG, the sensor-assay potency score (higher = more potent) with AHDC1 was determined as 0.572.

Sequence TTCTTCATCTTCAGCAGCGGGG returned a sensor-assay potency score (higher = more potent) with AHDC1 of -0.945.

Consider TTGATGTTCACCTTCTCCACGG, for which the sensor-assay potency score (higher = more potent) with AHCY stood at 0.235.

Regarding TTGCTAAGGCACAAAGAACTGG, the sensor-assay potency score (higher = more potent) in the assay with AKR1C4 is -0.934.

TTTTGCTTGCTGACAGTCTTTG came in with a sensor-assay potency score (higher = more potent) in the assay with ANGPTL1 of -0.992.

In the assay with ANGPTL1, TTGATTGCTAAGCATATAGATA had a sensor-assay potency score (higher = more potent) of -1.25.

For the sequence TTCTTAGGTTTTCTCTGTGAGG, the sensor-assay potency score (higher = more potent) with ANG was -0.88.

Sequence TTAGGTTTTCTCTGTGAGGGTT came in with a sensor-assay potency score (higher = more potent) with ANG of 0.674.

TAATGTTTGTTGTCTTTCCAGT displayed a sensor-assay potency score (higher = more potent) in the assay with ANGPTL3 of -0.418.

As to TTGCAGAACATCTATCTCCCGC, the sensor-assay potency score (higher = more potent) with ANGPTL1 was 0.289.

For TTCTTTTATTTGACTATGCTGT, the sensor-assay potency score (higher = more potent) with ANGPTL3 was -0.537.

Take TCTGTGAGGGTTTCCATTCTTG: in the assay with ANG, the sensor-assay potency score (higher = more potent) is -0.487.

Sequence TTTAATGGTACTTGCATCTTGC returned a sensor-assay potency score (higher = more potent) in the assay with ANGPTL1 of 0.613.

With TACACTTGTTTTGTGAACCTCT, the sensor-assay potency score (higher = more potent) with ANAPC5 amounted to 0.756.

In the case of TTGTTTTGTGAACCTCTGGTTC, the sensor-assay potency score (higher = more potent) with ANAPC5 is -0.673.

Regarding AATGTGTTGATGTCTTTGCAGG, in the assay with ANG, the sensor-assay potency score (higher = more potent) was -1.22.

Regarding TTAATGTCCATGGACTACCTGA, the sensor-assay potency score (higher = more potent) with ANGPTL3 was -0.665.

Consider TAGACTTTTTTATCACTCCAGT, for which the sensor-assay potency score (higher = more potent) with ANGPTL1 is -0.73.

For the sequence TGGTTTGGCATCATAGTGCTGG, the sensor-assay potency score (higher = more potent) in the assay with ANG is -0.375.

In the assay with ANGPTL3, TATAACATCACAGTAGACATGA showed a sensor-assay potency score (higher = more potent) of 0.929.

For the sequence TAATTTTGAATTGTCCACCTCT, the sensor-assay potency score (higher = more potent) in the assay with ANGPTL1 is 0.889.

Sequence TTAAATCTCTGGGATAACCTGG gave a sensor-assay potency score (higher = more potent) with ANGPTL1 of -0.522.

Regarding TCACAGATGGCCTTGATGCTGC, the sensor-assay potency score (higher = more potent) in the assay with ANG was -0.333.

For the sequence TACAGTTTAAACACTTGGCTGA, the sensor-assay potency score (higher = more potent) with ANAPC5 stood at 0.833.

Take TTTGTGATCCATCTATTCGATG: the sensor-assay potency score (higher = more potent) with ANGPTL3 is -1.29.

As to TCACAAGCAACAACAACGTTTC, the sensor-assay potency score (higher = more potent) with ANG was -0.587.

TTGAATACTAGTCCTTCTGAGC registered a sensor-assay potency score (higher = more potent) with ANGPTL3 of -0.706.

TTGATGTCTTTGCAGGGTGAGG: the sensor-assay potency score (higher = more potent) in the assay with ANG is -1.52.

The sequence TTATAGAGTATAACCTTCCATT had a sensor-assay potency score (higher = more potent) with ANGPTL3 of -0.924.

TTGTTTTCACAGATGGCCTTGA gave a sensor-assay potency score (higher = more potent) with ANG of 0.228.

TAAATTGTTAAGTATCTTGAAC: the sensor-assay potency score (higher = more potent) in the assay with ANGPTL1 was -0.687.

Regarding TAGAATTTTTTCTTCTAGGAGG, the sensor-assay potency score (higher = more potent) with ANGPTL3 was -0.766.

TAGGTTTTCTCTGTGAGGGTTT returned a sensor-assay potency score (higher = more potent) with ANG of 0.619.

With TTTGACAGTGTAATATCTGGGC, the sensor-assay potency score (higher = more potent) with ANAPC5 worked out at 0.588.

(Values after the OligoGym collection.)
